# Measurements reported in PubChem BioAssay (NCATS).
# Several values for one entry are separate records, joined by “and”; a condition that tells them apart may be missing. Equal values may be shown once. Inconclusive results are not listed. Where a call stands in place of a potency, no number is given. Where a structure was tested more than once in an assay, its records may differ in their call. Activity calls are given as the source filed them. The call rests on the fitted dose curve; in most records, active means well fitted curve in the direction sought with a large enough effect; inconclusive means small, poorly fitted or top-dose-only effect, or another doubt; inactive means no such curve, though single readings can be large; an effect the other way counts as inactive or inconclusive.
# Assays:
# [1] = biological target: Glutathione peroxidase 1 (Homo sapiens) (UniProt P07203); experiment: Primary qHTS Assay for Inhibitors of Recombinant Selenoprotein Glutathione Peroxidase 1 (GPX1) (AID 1845191); further: nearly all actives have a fitted effect of over 65% in size; further: potency means the concentration at half of the fitted maximal effect
# Sequence of Glutathione peroxidase 1 (Homo sapiens) (P07203 whole entry, looked up): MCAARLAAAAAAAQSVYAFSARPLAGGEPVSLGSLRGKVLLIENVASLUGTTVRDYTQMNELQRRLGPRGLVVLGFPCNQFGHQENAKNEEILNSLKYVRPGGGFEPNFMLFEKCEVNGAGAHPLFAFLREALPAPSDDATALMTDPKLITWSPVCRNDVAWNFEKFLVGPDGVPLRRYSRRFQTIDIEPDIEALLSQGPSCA
# Method in brief: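 10 nM GPX1 + cpd, 30 min RT; start w/ 1 mM GSH, 0.5 mM cumene hydroperoxide, 0.5 mM NADPH, 100 nM GR, 0.01% BSA; buffer 50 mM Tris-HCl pH 7.5, 2 mM EDTA, 150 mM NaCl; Fl 340/450, 0 & 15 min.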
# [2] = biological target: Phospholipid hydroperoxide glutathione peroxidase GPX4 (Homo sapiens) (UniProt P36969); experiment: Primary qHTS Assay for Inhibitors of Recombinant Selenoprotein Glutathione Peroxidase 4 (GPX4) (AID 1845192); further: nearly all actives have a fitted effect of over 65% in size; further: potency means the concentration at half of the fitted maximal effect; on activity change, negative = inhibition: series mostly up to about 50 µM
# Sequence of Phospholipid hydroperoxide glutathione peroxidase GPX4 (Homo sapiens) (P36969 whole entry, looked up): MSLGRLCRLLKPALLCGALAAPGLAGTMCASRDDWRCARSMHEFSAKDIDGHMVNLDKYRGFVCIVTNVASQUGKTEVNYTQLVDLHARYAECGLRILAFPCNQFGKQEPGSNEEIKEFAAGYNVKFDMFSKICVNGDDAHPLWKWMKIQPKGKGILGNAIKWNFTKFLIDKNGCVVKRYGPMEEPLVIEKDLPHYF
# Method in brief: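 NADPH consumption, followed by fluorescence at 340/450 nm between 0 and 15 min, reports GPX4 activity via coupled glutathione reductase (100 nM). Enzyme 200 nM was pre-exposed to compound 30 min; 0.5 mM cumene hydroperoxide and 1 mM GSH served as substrates.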
# [3] = biological target: Luciferin 4-monooxygenase (Photinus pyralis) (UniProt P08659); experiment: Primary firefly luciferase (FLuc) qHTS assay for identification of artifact compounds. (AID 1845220); further: nearly all actives have a fitted effect of over 60% in size; further: potency means the concentration at half of the fitted maximal effect; on activity change, negative = inhibition: series mostly up to about 54 µM
# Method in brief: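 Compounds sat 15 min at room temperature with 10 uM luciferin and 10 uM ATP (pH 7.6 Tris acetate). Firefly luciferase (10 nM final) was then added, and luminescence was read 5 min later. Data normalized to no-enzyme and DMSO controls were Hill-fitted.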
# [4] = Primary fluorescence-based thiol-reactive (MSTI) qHTS assay for identification of artifact compounds. (AID 1845221); further: nearly all actives have a fitted effect of over 65% in size; further: potency means the concentration at half of the fitted maximal effect;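 on activity change, negative = thiol reactive: series mostly up to about 54 µM; thiol-reactive compounds lower the probe fluorescence signal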
# Method in brief: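 Reactivity toward the thiol probe MSTI (4 uM) is scored by fluorescence at Ex/Em 525/598 nm after 1 h at room temperature. Acetyl-MSTI and MSTI define the activity scale.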
# [5] = system: Nanoluciferase (engineered Oplophorus gracilirostris luciferase); experiment: Primary Nanoluciferase (NLuc) qHTS assay for identification of artifact compounds. (AID 1845222); further: series mostly up to about 54 µM
# Method in brief: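 Luminescence from secreted NLuc (filtered, 1:55-diluted S16 cell medium) read 5 min after Nano-Glo substrate; compounds preincubated 15 min, RT. Hill fits of inhibition normalized to DMSO and no-enzyme.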
# [6] = Primary redox qHTS assay for identification of artifact compounds. (AID 1845223)
# Method in brief: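 Amplex Red (25 uM) and HRP (250 mU/mL) in HBSS, with compounds for 15 min, then 250 uM DTT for 30 min, room temperature, dark. Fluorescence 525/598 nm read; normalized to DMSO and 10 uM DA3003; Hill fit.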
structure (smiles),measurement,setting,value
O=C(NCCCn1ccnc1)c1cc(-c2ccco2)on1,Potency,[1],inactive
same,Potency,[2],inactive
same,Potency,[3],inactive
same,Potency,[4],inactive
same,Potency,[5],inactive
same,Potency,[6],inactive
C=C(C)C(=O)O[C@H]1C[C@@](C)(O)C2(O)CCC(C)(/C=C3/OC(=O)C(COC)=C31)O2 (stereo partly drawn),Potency,[1],inactive
same,Potency,[2],inactive
same,Potency,[3],inactive
same,Potency,[4],inactive
same,Potency,[5],inactive
same,Potency,[6],inactive
Cc1c(C(=O)Nc2ccc(N3CCC(N4CCOCC4)CC3)c(C#N)c2)cnn1-c1ccc(Cl)cc1,Potency,[1],inactive
same,Potency,[2],inactive
same,Potency,[3],inactive
same,Potency,[4],inactive
same,Potency,[5],inactive
same,Potency,[6],inactive
CC(=O)O[C@@H]1[C@@H](OC(C)=O)[C@H](C)O[C@@H](O[C@H]2[C@@H]3C=CO[C@@H](O[C@@H]4O[C@H](CO)[C@@H](O)[C@H](O)[C@H]4O)[C@@H]3[C@@]3(CO)O[C@@H]23)[C@@H]1OC(=O)/C=C/c1ccccc1,Potency,[1],inactive
same,Potency,[2],inactive
same,Potency,[3],inactive
same,Potency,[4],inactive
same,Potency,[5],inactive
same,Potency,[6],inactive
O=C(N[C@H]1CCN(C(=O)c2cc(C(F)(F)F)cc(C(F)(F)F)c2)[C@H](Cc2ccc(Cl)cc2)C1)c1ccnc2ccccc12,Potency,[1],inactive
same,Potency,[2],inactive
same,Potency,[3],inactive
same,Potency,[4],inactive
same,Potency,[5],inactive
same,Potency,[6],inactive
C=C1C(=O)O[C@@H]2/C=C(\C)CC/C=C(/C=O)[C@H](OC)[C@@H](OC(=O)C(C)C)[C@@H]12,Potency,[1],inactive
same,Potency,[2],inactive
same,Potency,[3],inactive
same,Potency,[4],inactive
same,Potency,[5],inactive
same,Potency,[6],inactive
CCCC(=O)C1(c2ccccc2)CCN(C(=O)[C@@H](Cc2ccc(OC)cc2)NC(=O)[C@@H](N)Cc2cncn2C)CC1,Potency,[1],inactive
same,Potency,[2],inactive
same,Potency,[3],inactive
same,Potency,[4],inactive
same,Potency,[5],inactive
same,Potency,[6],inactive
CC(C)(CO)c1cc2cc(NC(=O)C3(c4ccc5c(c4)OC(F)(F)O5)CC3)c(F)cc2n1CC(O)CO (stereo not drawn),Potency,[1],inactive
same,Potency,[2],inactive
same,Potency,[3],inactive
same,Potency,[4],inactive
same,Potency,[5],inactive
same,Potency,[6],inactive
Oc1ccc(-c2cnc3ccc(NCc4ccco4)nn23)cc1,Potency,[1],inactive
same,Potency,[2],inactive
same,Potency,[3],inactive
same,Potency,[4],5.97 µM (active)
same,Potency,[5],inactive
same,Potency,[6],inactive
CN1c2c(nc(N)[nH]c2=O)NC[C@@H]1CNc1ccc(C(=O)N[C@@H](CCC(=O)O)C(=O)O)cc1,Potency,[1],inactive
same,Potency,[2],inactive and 1.24 µM (active)
same,Potency,[3],inactive
same,Potency,[4],inactive
same,Potency,[5],inactive
same,Potency,[6],inactive
C=C1C(=O)O[C@@H]2[C@H]1CC[C@H](C)C(CCC(=O)O)C2(C)O (stereo partly drawn),Potency,[1],inactive
same,Potency,[2],inactive
same,Potency,[3],inactive
same,Potency,[4],inactive
same,Potency,[5],inactive
same,Potency,[6],inactive
C[C@@H]1O[C@@H](O[C@H]2[C@H](OC(=O)[C@]34CCC(C)(C)C[C@H]3C3=CCC5[C@@]6(C)C[C@H](O)[C@H](O[C@@H]7O[C@H](CO)[C@@H](O)[C@H](O)[C@H]7O)[C@](CO)(C(=O)O)C6CC[C@@]5(C)[C@]3(C)C[C@H]4O)OC[C@H](O)[C@@H]2O)[C@H](O)[C@H](O)[C@H]1O[C@@H]1OC[C@@H](O)[C@H](O[C@@H]2OC[C@](O)(CO)[C@H]2O)[C@H]1O (stereo partly drawn),outcome,[1],inactive [at 9.52 µM]
same,"activity change, negative = inhibition",[2],-2.46% [at 9.73 µM] (inactive)
same,"activity change, negative = inhibition",[3],1.03% [at 11.6 µM] (inactive)
same,"activity change, negative = thiol reactive",[4],423% [at 11.5 µM] (inactive)
same,"activity, negative = inhibition",[5],2.55% [at 11.6 µM] (inactive)
same,redox activity (% of DA3003),[6],8.49% [at 11.5 µM] (inactive)
O=C(CNC(=O)c1cccc(C(F)(F)F)c1)N[C@@H]1CCN(Cc2ccc(Cl)cc2)C1,Potency,[1],inactive
same,Potency,[2],inactive
same,Potency,[3],inactive
same,Potency,[4],inactive
same,Potency,[5],inactive
same,Potency,[6],inactive
O=C(NC1CCC1)c1ccc(C#Cc2cccc(F)c2)nc1,Potency,[1],inactive
same,Potency,[2],inactive
same,Potency,[3],inactive
same,Potency,[4],inactive
same,Potency,[5],inactive
same,Potency,[6],inactive
Cc1cc(F)ccc1-c1nc(NCCN=C(N)NC#N)nc2c1ccc(=O)n2-c1c(F)cccc1F,Potency,[1],20.2 µM (active)
same,Potency,[2],22.7 µM (active)
same,Potency,[3],inactive
same,Potency,[4],inactive
same,Potency,[5],inactive
same,Potency,[6],inactive
COc1ccccc1S(=O)(=O)Nc1ccc2c(c1)CN(C)C(=O)N2,Potency,[1],inactive
same,Potency,[2],inactive
same,Potency,[3],inactive
same,Potency,[4],inactive
same,Potency,[5],inactive
same,Potency,[6],inactive
C=C1CO[C@@]2(O[C@H]3CC4C5CC=C6C[C@@H](O)C[C@@H](O[C@@H]7OC[C@H](O)[C@H](O[C@@H]8OC[C@@H](O)[C@H](O)[C@H]8O)[C@H]7O[C@@H]7O[C@@H](C)[C@H](OC(C)=O)[C@@H](OC(C)=O)[C@H]7OC(C)=O)[C@]6(C)C5CC[C@]4(C)[C@@H]3[C@@H]2C)[C@@H](O)[C@H]1OC1OC(C)C(O)C(O)C1O (stereo partly drawn),"activity, negative = inhibition",[1],0.917% [at 9.52 µM] (inactive)
same,outcome,[2],inactive [at 9.73 µM]
same,outcome,[3],inactive [at 11.6 µM]
same,"activity change, negative = thiol reactive",[4],69.1% [at 11.5 µM] (inactive)
same,"activity, negative = inhibition",[5],1.51% [at 11.6 µM] (inactive)
same,redox activity (% of DA3003),[6],7.69% [at 11.5 µM] (inactive)
C=C1CC(=O)C2OC2(C)CC2OC(=O)C(=C)C2C(O)C1OC(=O)/C(C)=C\C (stereo not drawn),Potency,[1],inactive
same,Potency,[2],inactive
same,Potency,[3],inactive
same,Potency,[4],inactive
same,Potency,[5],inactive
same,Potency,[6],inactive
CC(C)(C)C1CCN(C(=O)n2ncc(C(O)(c3ccccc3)c3ccccc3)n2)CC1,Potency,[1],inactive
same,Potency,[2],inactive
same,Potency,[3],inactive
same,Potency,[4],inactive
same,Potency,[5],inactive
same,Potency,[6],inactive
CN(C)C(=O)NC1(c2ccccc2)CCN(CCC[C@]2(c3ccc(Cl)c(Cl)c3)CCCN(C(=O)c3ccccc3)C2)CC1,Potency,[1],inactive
same,Potency,[2],inactive
same,Potency,[3],inactive
same,Potency,[4],inactive
same,Potency,[5],inactive
same,Potency,[6],inactive
O=C1c2ccc(Nc3ccc(F)cc3F)cc2CCc2ccc(OCC(O)CO)cc21 (stereo not drawn),Potency,[1],inactive
same,Potency,[2],inactive
same,Potency,[3],inactive
same,Potency,[4],inactive
same,Potency,[5],inactive
same,Potency,[6],inactive
Cc1ccc(C(=O)Nc2ccc(CN3CCN(C)CC3)c(C(F)(F)F)c2)cc1C#Cc1cnc2[nH]ncc2c1,Potency,[1],inactive
same,Potency,[2],inactive
same,Potency,[3],23.9 µM (active)
same,Potency,[4],inactive
same,Potency,[5],inactive
same,Potency,[6],inactive
O=C(c1ccccn1)N(Cc1cccs1)C1(C(=O)NC2CCCCC2)CCCCC1,Potency,[1],inactive
same,Potency,[2],inactive
same,Potency,[3],inactive
same,Potency,[4],inactive
same,Potency,[5],inactive
same,Potency,[6],inactive
